Measurements published in PubChem BioAssay AID623957 (NMMLSC, 2012).
The source made the active and inactive calls.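 The calls were made as follows: active = compounds whose fitted half-maximal concentration for lowering the signal is under 100 µM; inactive = the rest.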

Test: fluorescence change in empty-vector K562 cells, dose response, counter-screen for ABCB6 inhibitor project, cell-based, flow cytometry, cherry pick set 1 (AID 623957)

SMILES: C[N+](C)(C)CC1CCCC(C[N+](C)(C)C)C1=O (stereo unspecified)
- outcome: inactive
